# Data from PubChem BioAssay AID1376 (SRMLSC, 2008).
# In all, about 220,000 compounds went through this assay and about 530 (0.24%) were called active. Many of the other results were omitted from the sample, so actives are more common in it than they were. Results with a measured potency or affinity are listed apart. A number with no mark means an inactive call. Rule as the data show it: active = inhibition above about 13%; inconclusive = no clear call, values can overlap the other calls; inactive = below that.
# Target: Bifunctional protein GlmU (Mycobacterium tuberculosis (strain ATCC 25618 / H37Rv)) (UniProt P9WMN3)
# Sequence (P9WMN3 whole entry, looked up): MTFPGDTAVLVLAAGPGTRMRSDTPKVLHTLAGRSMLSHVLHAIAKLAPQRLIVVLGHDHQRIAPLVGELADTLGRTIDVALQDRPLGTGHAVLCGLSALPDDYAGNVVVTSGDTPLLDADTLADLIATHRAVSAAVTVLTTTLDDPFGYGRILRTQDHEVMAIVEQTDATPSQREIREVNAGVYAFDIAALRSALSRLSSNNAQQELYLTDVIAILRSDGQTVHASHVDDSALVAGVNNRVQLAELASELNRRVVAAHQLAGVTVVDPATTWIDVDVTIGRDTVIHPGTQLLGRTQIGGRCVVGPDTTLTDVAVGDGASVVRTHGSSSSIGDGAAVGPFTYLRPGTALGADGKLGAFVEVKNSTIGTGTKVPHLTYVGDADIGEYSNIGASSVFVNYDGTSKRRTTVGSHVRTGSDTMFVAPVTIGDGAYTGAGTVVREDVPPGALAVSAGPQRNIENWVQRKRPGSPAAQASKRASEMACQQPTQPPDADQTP
# Experiment: inhibition of mycobacterial GlmU enzyme – biochemical, glucosamine-1-phosphate acetyltransferase (AID 1376);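 also: 0% = complete reaction with vehicle and 100% = reaction without substrate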
# Conditions: M. tuberculosis GlmU acetyltransferase enzyme assay; stronger effect = higher value;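 tested at 30 µM in the primary screen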
row,SMILES,inhibition
1,Cc1ccccc1Oc1ccc(NC(=O)C2CC=CCC2C(=O)O)cc1 (stereo not drawn),3.98%
2,COC(=O)N1CCN(CCc2ccccc2)CC1,0.78%
3,CC(NC(=O)c1ccco1)C(=O)OCc1cccc(Cl)c1 (stereo not drawn),2.75%
4,COc1c(C)cc(S(=O)(=O)NC2CC(C)(C)NC(C)(C)C2)c(C)c1C,-0.79%
5,CC(CCc1ccccc1)NC(=O)c1cccc([N+](=O)[O-])c1 (stereo not drawn),13.1% (active)
6,C#CCNC(=O)C1CCN(c2cc(C)nc(-c3ccccc3)n2)CC1,-1.53%
7,CN(C)S(=O)(=O)c1ccc(C(=O)N2CCOCC2)cc1,9.61%
8,O=C(N/N=C/C1=Cc2ccccc2OC1)c1ccncc1,-1.23%
9,CC(C(=O)N=c1sc2ccccc2n1C)N1C(=O)C2CC=CCC2C1=O (stereo not drawn),13.6% (active)
10,Cc1ccc(C(c2c(O)nc3n(c2=O)CCS3)c2c(O)nc3n(c2=O)CCS3)cc1,-1.5%
11,CC(=O)NNC(=O)c1cc2c3ccccc3n(C)c2s1,2.59%
12,Cc1cc(NCC2CCCO2)n2c(nc3ccccc32)c1C#N (stereo not drawn),12.8% (active)
13,Oc1ccc(NCc2ccccc2OCc2ccccc2)cc1,1.63%
14,N#CC1=C(N)Oc2c(oc(CO)cc2=O)C1c1ccsc1 (stereo not drawn),-2.69%
15,O=C(Nc1c(F)c(F)c(F)c(F)c1F)C1CCCCC1,-1.91%
16,CC(=O)c1cccc(NC(=O)C2CCCC2)c1,1.98%
17,CC(=O)Nc1ccc(C(=O)NNC(=O)c2cc([N+](=O)[O-])cc([N+](=O)[O-])c2)cc1,2.49%
18,CSc1ccccc1NC(=O)Nc1ccc(Cl)cc1,1.07%
19,C/C(=N\N1CCN(C)CC1)c1ccc(Cl)c(Cl)c1,-1.93%
20,Cc1cc(C)n2c(SCCN3C(=O)c4ccccc4C3=O)nnc2n1,0.6%
21,Cc1onc(-c2ccccc2)c1C(=O)N1CCc2ccccc21,-2.16%
22,O=C(O)c1ccc(N=Nc2c(O)[nH]c3ccccc23)cc1,-3.4%
23,O=C(CC(NC(=O)c1ccccc1Cl)c1ccccc1)NC1=NCCS1 (stereo not drawn),2.83%
24,N/C(=N\S(=O)(=O)c1cc(C(F)(F)F)cc(C(F)(F)F)c1)c1cccs1,13.9% (active)
25,O=[N+]([O-])c1cccc(/C=N/n2c(COc3ccccc3)n[nH]c2=S)c1,9.99%
26,N/N=C1\CCCc2c1[nH]c1ccc([N+](=O)[O-])cc21,0.8%
27,CCOC(=O)c1cnc(-n2nc(C)cc2C)nc1Oc1ccc(C(=O)OC)cc1,-2.28%
28,Cc1cc(C(=O)O)ccc1-c1ccc(/C=C2\NC(=O)N(Cc3ccccc3Cl)C2=O)o1,5.89%
